# VP16 counter: VP16 counterscreen qHTS for inhibitors of ROR gamma transcriptional activity | Drosophila S2 Gal4-VP16 UAS-luciferase, luminescence, 20 h | Potency, µM (series often up to 53.6 µM), for inactives: top-dose activity, negative = inhibition, usual class: inhibitors | hit rate 3.5% among 310,000;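 further: Gal4-VP16 expression switched on by copper sulfate through the metallothionein promoter; potency means the concentration at half of the fitted maximal effect; on the % scale 0 is the no-effect control and ±100 the full control effect; nearly all actives have a fitted effect of over 50% in size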
# CBFb RUNX1 block: qHTS Assay for Compounds Blocking the Interaction Between CBF-beta and RUNX1 for the Treatment of Acute Myeloid Leukemia; Potency, µM (top dose mostly 59.8 µM), for inactives: at the top dose activity, negative = inhibition, actives largely listed as inhibitors; 230,000 tested, under 10 active; Runt-related transcription factor 1 (Homo sapiens) + Core-binding factor subunit beta …; AlphaScreen CBFb-His/RUNX1-biotin binding, biochemical; further: % of control where 0% means no effect
#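 Inhibition was taken as any reduction in AlphaScreen signal from the CBF-beta–RUNX1 pair (His and biotin tags, 30 nM each), measured after compound (15 min) and bead (90 min) incubations at room temperature.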
# Six1-Eya2 blk: qHTS Assay for Inhibitors of the Six1/Eya2 Interaction; hit rate 0.56% among 360,000; AlphaScreen GST-Six1/His-Eya2 binding, biochemical; stronger effect = lower value; activity change, % (concentration not given with the values); AID 651725, 2012; Homeobox protein SIX1 (Homo sapiens) + Protein phosphatase EYA2 (Homo sapiens), …; in the data active means activity change below about -65%; inconclusive means mostly about -30% to -63%; further: on the % scale 0 is the no-effect control and ±100 the full control effect
#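 Six1/Eya2 binding was read as AlphaScreen signal after compounds were pinned into GST-Six1 plus His-tagged Eya2 (5X stock 250/500 nM) in pH 8.0 Tris/NaCl/TCEP buffer, beads added, then incubated 1 h, 37 C, dark.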
# RORgamma inh: qHTS for inhibitors of ROR gamma transcriptional activity. Nuclear receptor ROR-gamma (Mus musculus), P51450. Drosophila S2 Gal4-RORgamma UAS-luciferase reporter, 20 h. Potency, µM (doses to about 53.6 µM), inactives show at the highest dose activity change, negative = inhibition, actives largely listed as inhibitors. hit rate 5.4% among 310,000. AID 2551, 2010; further: potency means the concentration at half of the fitted maximal effect; on the % scale 0 is the no-effect control and ±100 the full control effect; nearly all actives have a fitted effect of over 60% in size
# Target sequence (P51450 whole entry, looked up, the tested form may be a part): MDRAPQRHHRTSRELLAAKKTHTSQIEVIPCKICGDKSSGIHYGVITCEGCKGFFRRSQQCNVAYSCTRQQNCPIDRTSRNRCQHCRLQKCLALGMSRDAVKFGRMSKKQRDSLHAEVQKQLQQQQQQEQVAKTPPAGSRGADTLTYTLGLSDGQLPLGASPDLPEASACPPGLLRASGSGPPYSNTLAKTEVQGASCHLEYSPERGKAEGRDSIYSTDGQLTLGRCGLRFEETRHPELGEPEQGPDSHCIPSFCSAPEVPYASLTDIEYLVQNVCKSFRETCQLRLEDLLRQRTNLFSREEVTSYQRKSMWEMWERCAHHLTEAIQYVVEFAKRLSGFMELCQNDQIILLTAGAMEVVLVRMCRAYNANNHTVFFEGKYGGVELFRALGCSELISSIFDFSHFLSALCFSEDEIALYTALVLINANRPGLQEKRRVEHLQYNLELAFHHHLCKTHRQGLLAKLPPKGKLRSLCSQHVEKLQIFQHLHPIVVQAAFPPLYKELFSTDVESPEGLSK
#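 In this cell-based reporter format, copper sulfate (700 uM final) drives Gal4–ROR gamma fusion expression from a metallothionein promoter in Drosophila Schneider cells; compounds preincubated 1 hr, reporter read after 20 hr at ambient temperature.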
# CtBP-E1A inh: qHTS Assay for Inhibitors of the CtBP/E1A Interaction; CtBP / adenovirus E1A interaction (AlphaScreen); AlphaScreen GST-E1A/His-CtBP binding, 1536-well; stronger effect = lower value; activity change, % (concentration not given with the values); hit rate 0.49% among 340,000; AID 651724, 2012; in the data active means activity change below about -65%; inconclusive means mostly about -30% to -63%; further: on the % scale 0 is the no-effect control and ±100 the full control effect
#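 GST-E1A and His-tagged CtBP (125 nM each as 5X stock) were preincubated with pin-transferred compound for 2 h at 37 °C in the dark, then glutathione donor and nickel acceptor beads were added for 1 h before AlphaScreen reading.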
# MBNL1 CUG block: qHTS Assay for Inhibitors of MBNL1-poly(CUG) RNA binding; Muscleblind-like protein 1 (Homo sapiens), Q9NR56; TR-FRET MBNL1-His/biotin-(CUG)12 binding, 665/545 ratio; Potency, µM (series often up to 57.5 µM), for inactives: at the highest dose activity change, negative = inhibition, actives largely listed as inhibitors; hit rate 0.036% among 280,000; AID 2675, 2010; active means well fitted inhibition curve with a large enough effect in the signal ratio, with a control signal flat, not every such curve was filed as active; inconclusive means small, poorly fitted or top-dose-only effect, or effect the other way, or a change in a side signal; inactive means no such curve, though single readings can be large or run the other way; the % refers to the signal ratio; further: potency means the concentration at half of the fitted maximal effect; on the % scale 0 is the no-effect control and ±100 the full control effect
#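 TR-FRET between His-tagged MBNL1 and biotin-(CUG)12 RNA, detected with Tb anti-His antibody (0.055 ng/ul) and streptavidin-XL665 (5 nM), 60 min at room temperature. Compounds titrated 92 nM to 58 uM; 665/545 nm ratio normalized to buffer and complex controls.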
# Starred values were filed as active, the others as inactive; ? = inconclusive; . = not tested or not shown; [ ] = remark or other dose. Rows were chosen to be rich in hits. Some 5.5% of all compounds tested hit in one or more screens of this group. Unless noted, the call rests on the fitted dose curve; in most records, active means well fitted curve in the direction sought with a large enough effect; inconclusive means small, poorly fitted or top-dose-only effect, or another doubt; inactive means no such curve, though single readings can be large; an effect the other way counts as inactive or inconclusive.
SMILES,VP16 counter,CBFb RUNX1 block,Six1-Eya2 blk,RORgamma inh,CtBP-E1A inh,MBNL1 CUG block
CC(C)=CCC/C(C)=C/CO/N=C1/C[C@@H](O)[C@@H](O)[C@@H]2[C@@H]3C(=O)N(Cc4ccc5c(c4)OCO5)C(=O)[C@H]3CC[C@H]12,-9%[10 µM],1%[13.1 µM],.,0%[10 µM],.,.
CCOc1cc(/C=N/Nc2nc(=O)[nH]nc2C)ccc1O,-30%,3%,?,8.9µM*,?,?
CCn1ncc([N+](=O)[O-])c1C(=O)N1CCc2ccccc2C1,1%,.,2,-42%,3,16%
CN=C1S/C(=C\c2cc(C)n(-c3ccccc3F)c2C)C(=O)N1C,18µM*,11%,-8,?,-7,15%
FC(F)(F)c1cc(CCN2C(=S)NC[C@@H]2c2ccccc2)cc(C(F)(F)F)c1,11µM*,18%,6,5.6µM*,-5,-8%
COc1cccc(C(=O)Nc2ccc(-c3nc4ccccc4o3)c(O)c2)c1,7.1µM*,-29%,8,5µM*,11,?
CN(C)/C=C/C(=O)c1ccc(-n2cccc2)cc1,-13%,-3%,-5,2%,-7,23%
C/C(=N\NC(=O)C(N)=O)c1cccc(C(F)(F)F)c1,-20%,-14%,0,2%,0,-9%
C[Si](C)(C)C#Cc1ccccc1NC(=S)Nc1ccccc1,?,10%,.,14µM*,.,.
Cc1ccc(-c2nn(-c3ccccc3)c3[nH]c(=O)c(CNCCN(C)C)cc23)cc1,7.9µM*,-13%,.,4µM*,.,-5%
CC(=O)N1CCN(S(=O)(=O)c2cccc(C(=O)NC3CC3)c2)CC1,.,.,13,.,.,.
Cc1cc(C)cc(-c2nnc(SCC(=O)Nc3cc(C)on3)o2)c1,.,.,?,.,-65*,.
COc1ccc(CCNC(=O)C/C(C)=N/NC(=O)c2ccc([N+](=O)[O-])cc2Cl)cc1OC,7%,.,17,4%,23,?
Cc1cc(Br)cn2c(Cc3ccsc3)c(-c3ccc(Cl)cc3)nc12,.,.,-13,.,-5,.
Cc1ccn2c(NC3CCCCC3)c(C(C)C)nc2c1,-1%,-4%,-2,8%,2,-8%
Cc1cccc(C(=O)OCC(=O)Nc2c(C)n(C)n(-c3ccccc3)c2=O)c1O,.,.,5,.,4,.
CCOC(=O)CNC(=S)N(Cc1ccccc1F)C1CCCCC1,-6%,10%,9,11µM*,0,5%
O=C(Nc1cccc(S(=O)(=O)N2CCOCC2)c1)[C@@H]1CCCN1S(=O)(=O)c1ccc(Cl)cc1,-3%,9%,?,43%,-65*,-22%
Cc1cc(NC(=O)CC2CCCC2)ccc1Br,16%,.,4,-19%,18,4%
COC(=O)c1cc(C(=O)Nc2nnc(CC(C)C)s2)cc([N+](=O)[O-])c1,22µM*,-3%,3,13µM*,-7,?
COCc1c(C(=O)N/N=C\c2ccccn2)nnn1-c1nonc1N,-6%,.,-74*,20%,-70*,5%
Cc1ccc(N2C(=O)[C@@H]3[C@H](C2=O)[C@H]2C=CC=NN2[C@@H]3C(=O)Nc2ccc(Cl)cc2)cc1,?,-14%,7,10µM*,-1,?
O=Cc1ccc2ccc3cccnc3c2n1,0%,.,-69*,-42%,-93*,9%
CCOc1ccc(S(=O)(=O)N2CCCCC2)cc1NC(=O)Cc1cc(OC)c(OC)c(OC)c1,.,.,3,.,5,.
COc1ccc(OC2C=CC(c3ccccc3)OC2CO)cc1 (stereo unspecified),10%[10 µM],17%[13.1 µM],.,2%[10 µM],.,.
SMILES,VP16 counter,CBFb RUNX1 block,Six1-Eya2 blk,RORgamma inh,CtBP-E1A inh,MBNL1 CUG block
O=C(Nc1ccccc1N1CCOCC1)c1ccc([N+](=O)[O-])cc1,4%,-2%,-7,-42%,-5,?
Cc1cccc(Nc2c3c(nc4ccccc24)CCC3)c1,?,-1%,-4,7.1µM*,-8,.
Cc1nc([N+](=O)[O-])c(Br)n1CC(=O)c1ccc(F)cc1,-14%[10 µM],7%,4,7.9µM*,4,26%
CC(C)(C)OC(=O)[C@H](Cc1ccccc1)NC(=O)c1nc[nH]c1C(=O)N[C@@H](CCCCN)C(=O)OC(C)(C)C,.,.,-6,.,-1,.
Oc1[nH]c2ccccc2c1N=Nc1ccccn1,.,.,0,.,6,.
COc1ccc(/C=C(\C#N)C(=O)NCCc2ccccc2)cc1OCc1ccccc1,1%,-5%,3,?,-7,.
CN(C)Cc1c(C(=O)N/N=C/c2cccc3ccccc23)nnn1-c1nonc1N,-4%,.,1,6%,-6,-16%
O=C1c2ccccc2NC(c2ccc([N+](=O)[O-])cc2)N1O (stereo unspecified),3%,-9%,-1,11µM*,0,?
COc1cccc(C(=O)Nc2ccc(NC(=O)C3CCCCC3)nc2)c1,6%,.,13,23%,0,-5%
O=c1c2ccccc2nc(N/N=C/c2ccc(O)cc2)n1O,-28%,6%,0,11µM*,5,-11%
CC(C)Cn1c(-c2ccc(F)cc2)n[nH]c1=S,10µM*,4%,-1,7.1µM*,0,-5%
O=C(Nc1ccc(F)c(F)c1)C1CCN(S(=O)(=O)c2cccs2)CC1,.,.,-1,.,7,.
O=C(NC(=S)Nc1ccccc1)c1csnn1,?,5%,0,5.6µM*,4,-1%
Fc1ccccc1-c1n[nH]c(=S)n1C1CC1,?,.,.,10µM*,.,1%
Cc1c(Cl)cccc1NC(CC(=O)c1ccccc1)C(=O)OCC(=O)c1cccs1 (stereo unspecified),7.9µM*,-7%,-1,11µM*,-4,-13%
FC(F)(F)c1cc(CCN2C(=S)NC[C@@H]2CC2CCCCC2)cc(C(F)(F)F)c1,6.3µM*,11%,-1,2.2µM*,2,-5%
COc1ccc(NC(=O)c2c(-c3c(Cl)cccc3Cl)noc2C)c(OC)c1,-10%,.,-2,25%,-5,3%
COc1cccc(-c2nnc(-c3ccc(C)o3)o2)c1,?,8%,-5,11µM*,3,1%
Cc1nn(CC(=O)NCc2cccnc2)c(C)c1[N+](=O)[O-],2%,1%,-7,-5%,-1,2%
CC1(C(=O)O)CCCN1C(=O)c1cc2ccccc2s1 (stereo unspecified),.,.,4,.,15,.
C/C(=N\NC(=O)c1cc(Br)ccc1O)c1cccs1,?,4%,-4,10µM*,0,6%
Cc1occc1C(=O)N/N=C/C(Br)=C/c1ccccc1,-5%,-2%,-11,?,?,13%

# Bioassay records as filed in PubChem BioAssay.
